The results in this text go back to PubChem BioAssay.

Calls of active or inactive are those of the source. Unless noted, how the calls were made is not given here.

Assay [1] deals with Wnt5a (protein binding on small-molecule microarray). The experiment in a line: Wnt5a binders on small-molecule microarray, primary screen, biophysical, 635/667 nm fluorescence (AID 1142).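 Further: fluorescence read at 667 nm with signal to noise per printed feature.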 The settings on record: 635 nm fluorescence, higher = more signal.
Assay [2] in a line: cell viability in Huh7 cells, primary screen, cytotoxicity control for HCV replication inhibitor project, CellTiter-Glo luminescence, basal, 48 h (AID 1143).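 Further: Huh7 hepatoma cells carrying a hepatitis C replication reporter with no stimulus; test concentration not given here.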 The settings on record: Huh7 HCV replicon, higher = more signal, called active from +8 up or from −8 down.
A short description of assay [3]: P. aeruginosa biofilm formation inhibitors, primary screen, PAO1 strain, BacTiter-Glo luminescence, LB-PBS (AID 1144). Particulars: 12 h, higher = more signal.
Assay [4] in a line: CREB reporter modulators without forskolin, primary screen, cell-based, PC12, CRE-LacZ reporter, unstimulated (AID 1145). Particulars: no forskolin, luminescence, 4.5 h, higher = more signal, called active from +8 up or from −8 down.
The nature of assay [5]: CREB reporter modulators under forskolin, primary screen, cell-based, PC12, CRE-LacZ reporter, forskolin-stimulated (AID 1146).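 Further: PC12 cells with 6xCRE LacZ reporter stimulated by forskolin 10 µM; beta-galactosidase reporter signal reflecting CREB driven transcription.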 The settings on record: luminescence, 4.5 h, higher = more signal, called active from +8 up or from −8 down.
For assay [6], the target named is Streptavidin (Streptomyces avidinii) (UniProt P22629). The experiment in a line: streptavidin binders on small-molecule microarray, primary screen, artefact control for SMM compound annotation, biophysical, 635/667 nm fluorescence (AID 1147).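 Further: signal reflects streptavidin binding to arrayed compounds as a control protein.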 Particulars: streptavidin binding, higher = more signal.
Chain of Streptavidin (Streptomyces avidinii) (P22629 whole entry, looked up): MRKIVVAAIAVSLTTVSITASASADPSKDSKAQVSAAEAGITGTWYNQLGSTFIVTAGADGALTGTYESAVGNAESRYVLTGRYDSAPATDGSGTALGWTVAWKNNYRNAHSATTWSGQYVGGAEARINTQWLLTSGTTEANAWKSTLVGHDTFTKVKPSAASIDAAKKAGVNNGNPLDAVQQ
Assay [7] in a line: small-molecule binders of probe aInhba, primary screen, biochemical, small-molecule microarray, 635/667 nm fluorescence (AID 1148).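 Further: score merges 667nm spot fluorescence with signal-to-noise for antibody binding to printed compounds.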 Particulars: higher = more signal.
Assay [8] has as its target Torsin-1A (Homo sapiens) (UniProt O14656). The experiment in a line: torsin A binders from cell lysate, primary screen, small-molecule microarray, wild-type, 635/667 nm (AID 1149). The settings on record: COS7 hTOR1A-WT lysate, 635 nm fluorescence, higher = more signal.
Assay [9] shares this target. The experiment in a line: small-molecule binders of mutant TOR1A in lysate, primary screen, cell lysate, small-molecule microarray, COS7 lysate, 635/667 nm fluorescence (AID 1150).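 Further: score pools 667 nm emission and signal to noise measuring lysate protein binding.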 The settings on record: COS7 hTOR1A mutant lysate, 635 nm fluorescence, higher = more signal.
In assay [10] the test system is Sonic hedgehog protein (Shh). The experiment in a line: small-molecule binders of Shh protein, primary screen, biochemical, small-molecule microarray, 635/667 nm fluorescence (AID 1151).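 Further: Shh protein binding to compounds spotted on small-molecule microarray slides; score combines spot fluorescence intensity with signal-to-noise across triplicate slides.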 The settings on record: small-molecule microarray binding, 635 nm fluorescence; higher = more signal.
Assay [11] in a line: E. coli DRC41 culture turbidity changes, primary screen, E. coli filamentation inducer project, strain DRC41, OD650, 48 h (AID 1152).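 Further: E. coli MC1000 strain DRC41 lacking acrAB efflux pump and sulA.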 The settings on record: E. coli DRC41 (acrAB sulA), higher = more signal, called active from +8 up or from −8 down.
A short description of assay [12]: small-molecule binders of probe aLefty1, primary screen, biochemical, small-molecule microarray, 635/667 nm fluorescence (AID 1153).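 Further: score merges spot fluorescence with signal-to-noise ratio from the scanned slide images.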 Particulars: higher = more signal.
Assay [13] can be described thus: PSAC antagonists in infected red cells, primary screen, cell-based, P. falciparum Indochina, OD700, 1 h (AID 1154). The settings on record: P. falciparum Indochina infected RBC osmotic lysis, higher = more signal, called active from +8 up or from −8 down.
Assay [14] is described as follows: PSAC antagonists in infected red cells, primary screen, cell-based, P. falciparum Indochina, OD700, 2 h (AID 1155).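 Further: lysis reports solute entry through the parasite surface anion channel PSAC; channel blockers reduce lysis of infected cells.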 The settings on record: P. falciparum Indochina infected erythrocytes, osmotic lysis OD700; higher = more signal, called active from +8 up or from −8 down.
Assay [15] is described as follows: osmotic lysis modulators in infected erythrocytes, primary screen, PSAC antagonist project, cell-based, P. falciparum Indochina, OD700, 3 h (AID 1156). The settings on record: higher = more signal, called active from +8 up or from −8 down.
Assay [16] is described as follows: PSAC antagonists in infected red cells, primary screen, cell-based, P. falciparum Indochina, OD700, 18 h (AID 1157). Particulars: P. falciparum Indochina infected erythrocytes, osmotic lysis OD700, 18 h; higher = more signal, called active from +8 up or from −8 down.
Assay [17] in a line: modulators of S6 phosphorylation in cells, primary screen, cell-based, A549, cytoblot, luminescence, serum-stimulated (AID 1158).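 Further: serum-stimulated A549 lung adenocarcinoma cells; signal is phosphorylated S6 detected by cytoblot immunostaining with HRP secondary.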 The settings on record: A549 phospho-S6 cytoblot, 5 h, higher = more signal.
The target of assay [18] is NADPH oxidase 2 (Homo sapiens) (UniProt P04839). The assay is described as follows: NOX2-dependent H2O2 signal modulators, primary screen, NOX inhibitor project, cell-based, HEK293-NOX2, PMA-stimulated, Amplex Red fluorescence (AID 1159). Further: test concentration not given here. Particulars: 45 min, higher = more signal, called active from +8 up or from −8 down.
Chain of NADPH oxidase 2 (Homo sapiens) (P04839 whole entry, looked up): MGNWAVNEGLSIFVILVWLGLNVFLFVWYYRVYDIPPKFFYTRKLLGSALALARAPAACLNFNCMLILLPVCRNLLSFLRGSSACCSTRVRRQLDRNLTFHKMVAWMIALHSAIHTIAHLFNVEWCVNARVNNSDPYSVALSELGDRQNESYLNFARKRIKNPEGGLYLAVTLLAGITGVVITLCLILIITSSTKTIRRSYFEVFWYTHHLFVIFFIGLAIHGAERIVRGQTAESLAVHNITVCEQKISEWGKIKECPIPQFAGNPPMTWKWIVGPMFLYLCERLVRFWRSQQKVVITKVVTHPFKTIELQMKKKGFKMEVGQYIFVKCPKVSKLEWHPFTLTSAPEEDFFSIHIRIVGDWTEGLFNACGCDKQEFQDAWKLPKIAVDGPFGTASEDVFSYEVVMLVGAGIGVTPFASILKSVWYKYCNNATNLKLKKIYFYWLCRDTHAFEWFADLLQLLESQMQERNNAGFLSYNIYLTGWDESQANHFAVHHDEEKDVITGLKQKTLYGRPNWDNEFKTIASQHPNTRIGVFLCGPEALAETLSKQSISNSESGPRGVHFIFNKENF
In assay [19] the target is NADPH oxidase 4 (Homo sapiens) (UniProt Q9NPH5). The experiment in a line: NOX4-dependent H2O2 signal modulators, primary screen, NOX inhibitor project, cell-based, HEK293-NOX4, tetracycline-induced, Amplex Red fluorescence (AID 1160). The settings on record: 45 min, higher = more signal, called active from +8 up or from −8 down.
Chain of NADPH oxidase 4 (Homo sapiens) (Q9NPH5 whole entry, looked up): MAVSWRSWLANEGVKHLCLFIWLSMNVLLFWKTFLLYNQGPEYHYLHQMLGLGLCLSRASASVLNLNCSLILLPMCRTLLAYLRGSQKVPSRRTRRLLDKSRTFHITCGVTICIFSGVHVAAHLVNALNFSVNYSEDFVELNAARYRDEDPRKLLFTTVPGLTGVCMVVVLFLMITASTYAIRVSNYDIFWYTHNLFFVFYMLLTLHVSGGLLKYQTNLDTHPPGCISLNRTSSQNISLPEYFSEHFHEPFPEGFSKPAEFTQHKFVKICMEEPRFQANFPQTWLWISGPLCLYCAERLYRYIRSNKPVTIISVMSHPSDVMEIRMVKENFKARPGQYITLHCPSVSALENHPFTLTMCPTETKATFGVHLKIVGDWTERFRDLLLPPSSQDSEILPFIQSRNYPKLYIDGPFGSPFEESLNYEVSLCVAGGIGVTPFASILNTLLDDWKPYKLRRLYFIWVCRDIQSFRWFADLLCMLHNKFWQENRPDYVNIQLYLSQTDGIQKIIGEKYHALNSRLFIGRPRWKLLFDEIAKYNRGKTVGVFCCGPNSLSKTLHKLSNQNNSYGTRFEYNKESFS
Assay [20] addresses NADPH oxidase 5 (Homo sapiens) (UniProt Q96PH1). The assay is described as follows: NOX5-dependent H2O2 signal modulators, primary screen, NOX inhibitor project, cell-based, HEK293-NOX5, Amplex Red fluorescence (AID 1161). Particulars: HEK293-NOX5, ionomycin, 45 min, higher = more signal.

Chain of NADPH oxidase 5 (Homo sapiens) (Q96PH1 whole entry, looked up): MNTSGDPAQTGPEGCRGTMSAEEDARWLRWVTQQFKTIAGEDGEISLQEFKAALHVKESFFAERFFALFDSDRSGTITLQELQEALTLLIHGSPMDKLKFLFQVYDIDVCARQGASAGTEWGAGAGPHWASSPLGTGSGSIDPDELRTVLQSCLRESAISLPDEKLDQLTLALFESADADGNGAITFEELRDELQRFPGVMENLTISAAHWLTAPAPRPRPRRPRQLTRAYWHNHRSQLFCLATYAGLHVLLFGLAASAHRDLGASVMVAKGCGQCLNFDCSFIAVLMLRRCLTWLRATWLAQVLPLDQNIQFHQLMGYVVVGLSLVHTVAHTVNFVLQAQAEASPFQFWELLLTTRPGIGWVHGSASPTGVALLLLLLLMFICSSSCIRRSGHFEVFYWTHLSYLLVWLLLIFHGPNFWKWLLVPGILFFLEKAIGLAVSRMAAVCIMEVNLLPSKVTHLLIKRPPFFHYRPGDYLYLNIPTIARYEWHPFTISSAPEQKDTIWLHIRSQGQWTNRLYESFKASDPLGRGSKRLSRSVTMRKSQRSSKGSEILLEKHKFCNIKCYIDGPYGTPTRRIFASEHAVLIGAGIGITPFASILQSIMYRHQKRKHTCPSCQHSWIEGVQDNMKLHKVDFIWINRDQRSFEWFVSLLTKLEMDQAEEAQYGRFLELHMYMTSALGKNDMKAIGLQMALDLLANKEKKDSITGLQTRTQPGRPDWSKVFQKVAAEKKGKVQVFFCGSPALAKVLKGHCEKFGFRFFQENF
Chain of Torsin-1A (Homo sapiens) (O14656 whole entry, looked up): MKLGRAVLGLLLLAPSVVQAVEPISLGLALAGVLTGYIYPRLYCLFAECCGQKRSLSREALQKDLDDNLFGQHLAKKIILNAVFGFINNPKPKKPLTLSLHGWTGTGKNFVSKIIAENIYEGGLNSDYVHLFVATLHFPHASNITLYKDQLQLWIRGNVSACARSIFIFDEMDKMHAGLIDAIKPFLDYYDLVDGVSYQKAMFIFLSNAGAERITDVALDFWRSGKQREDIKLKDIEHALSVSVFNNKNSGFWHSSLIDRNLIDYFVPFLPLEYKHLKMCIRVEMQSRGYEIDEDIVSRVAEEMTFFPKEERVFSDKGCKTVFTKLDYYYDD

As to `COc1cc2c(cc1O)C(c1cccs1)N(Cc1cccc(OC(F)(F)F)c1)CC2` (stereo not given), the composite z-score in [1] is -0.189; in [6] it was 0.403; in assay [7], -0.0762; with Torsin-1A (Homo sapiens) [8], 0.288; with Torsin-1A (Homo sapiens) [9], 0.0814; in assay [10], 0.251. Also, the composite z-score in assay [12] is -0.0999. Besides, the z-score is -4.65 (inactive) in assay [2]; 0.284 (inactive) in assay [3]; -0.644 (inactive) in assay [4]; -0.73 (inactive) in [5]; 0.36 (inactive) in assay [11]; 8.07 (active) in assay [13]. The z-score was 0.192 (inactive) in assay [14]; 0.112 (inactive) in assay [15]; -0.751 (inactive) in assay [16]; 1.09 in assay [17]; -4.69 (inactive) in [18]; -2.74 (inactive) in [19]. This compound also returned a z-score in assay [20] of -4.1.

`COc1ccc([Si](C)(C)[C@@H]2[C@@H](CCn3cc([C@H](O)c4ccccc4)nn3)O[C@]3(C(=O)N(Cc4cccc(N5CCC5=O)c4)c4ccccc43)[C@H]2C)cc1`: the composite z-score in [1] was -0.166; in [6], 0.0185; in assay [7], -0.0477; with Torsin-1A (Homo sapiens) [8], 0.423; with Torsin-1A (Homo sapiens) [9], 0.0953; in [10] it was 0.71. Moreover, in [12], the composite z-score is -0.144. The z-score in [2] was -2.43 (inactive); in [3] it was -1.1 (inactive); in assay [4] it was -0.272 (inactive); in assay [5] it was -0.144 (inactive); in [11] it was -0.811 (inactive); in assay [13] it was 10.4 (active). Besides, the z-score in [14] was 2.06 (inactive); in [15] it was 0.538 (inactive); in assay [16] it was 0.989 (inactive); in assay [17] it was 0.135; in assay [18], 0.702 (inactive); in assay [19], 1.4 (inactive). This compound also showed a z-score in [20] of 2.32.

With `C=CCNC(=O)[C@@H]1[C@H]2C(=O)O[C@H](c3ccccc3)[C@H](c3ccccc3)N2[C@H](c2ccc(OCCO)cc2)[C@@]12C(=O)N(C(=O)OCCOC)c1ccc(C#CCNC(N)=O)cc12`, the composite z-score is 0.372 in [1]; 0.348 in assay [6]; 0.115 in assay [7]; 0.609 with Torsin-1A (Homo sapiens) [8]; 0.733 with Torsin-1A (Homo sapiens) [9]; 1.56 in assay [10]. In addition, the composite z-score in [12] is 0.284. The z-score in [2] is -1.1 (inactive); in [3], 0.388 (inactive); in assay [4], 0.505 (inactive); in [5] it was -0.419 (inactive); in assay [11] it was 1.43 (inactive); in assay [13], 4.2 (inactive). For the same compound, the z-score in assay [14] is 0.921 (inactive); in [15], 1.47 (inactive); in assay [16] it was 0.514 (inactive); in [17], 0.472; in assay [18], 0.827 (inactive); in [19] it was -0.213 (inactive). Further, the z-score in assay [20] amounted to 0.0624.

Take `OCCCC1=CC(C2CC2)N(Cc2cccc(OC(F)(F)F)c2)CC1` (stereo not given): the composite z-score in assay [1] is -0.416; in assay [6], -0.753; in [7] it was -0.213; in the assay with Torsin-1A (Homo sapiens) [8] it was -0.176; with Torsin-1A (Homo sapiens) [9], -0.773; in [10] it was 1. This compound also returned a composite z-score in assay [12] of -0.0813. Also, the z-score in assay [2] is -0.28 (inactive); in [3], 0.129 (inactive); in assay [4] it was 0.0882 (inactive); in assay [5], 0.0103 (inactive); in assay [11], -0.469 (inactive); in assay [13], 1.82 (inactive). Further, the z-score in assay [14] is 0.539 (inactive); in assay [15] it was 0.982 (inactive); in [16] it was 0.675 (inactive); in assay [17], 0.473; in assay [18], -1.2 (inactive); in assay [19] it was -0.822 (inactive). This compound gave a z-score in [20] of -1.48.
